From PubChem BioAssay (EPA / NIEHS)
Results filed as inconclusive are left out. Calls of active or inactive are those of the source. The calls were made as follows, unless noted: active = hit-call score of the fitted dose curve at least 0.9, where 1 is the maximum; inconclusive = response in the unintended direction; inactive = score below 0.9.

Key:
[1] = TOX21_p53_BLA_p2_viability: Viability Assessment in the Tox21 HCT-116 p53 Agonism Beta-lactamase Assay, Phase 2 (AID 2283591);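 also: compound exposure lasted 16 h at 37 °C; actives lower the ATP signal meaning cytotoxicity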
Method in brief: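 HCT116 p53-bla cells, 4000/well, dosed after 5 h plating (217-fold dilution of DMSO stocks) and incubated 16 h at 37C. Viability taken as cellular ATP by CellTiter-Glo luminescence after 30 min RT; signal loss marks cytotoxicity.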

[2] = biological target: Cellular tumor antigen p53 (Homo sapiens) (UniProt P04637); experiment: TOX21_p53_BLA_p2_ratio: Tox21 HCT-116 p53 Agonism Beta-lactamase Assay, Ratio, Phase 2 (AID 2283592)
Cellular tumor antigen p53 (Homo sapiens), sequence (P04637 whole entry, looked up): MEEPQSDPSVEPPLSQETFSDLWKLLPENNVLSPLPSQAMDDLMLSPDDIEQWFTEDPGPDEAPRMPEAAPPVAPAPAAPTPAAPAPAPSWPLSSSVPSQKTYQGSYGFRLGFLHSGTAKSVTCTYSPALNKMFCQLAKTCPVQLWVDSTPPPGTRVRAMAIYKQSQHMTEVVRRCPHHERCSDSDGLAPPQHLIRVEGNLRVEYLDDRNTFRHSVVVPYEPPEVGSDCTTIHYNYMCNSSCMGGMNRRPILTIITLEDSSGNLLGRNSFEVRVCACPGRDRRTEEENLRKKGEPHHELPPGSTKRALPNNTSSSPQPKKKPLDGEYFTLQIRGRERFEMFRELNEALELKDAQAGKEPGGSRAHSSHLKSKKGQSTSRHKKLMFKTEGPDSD
Method in brief: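 DMSO-normalized, positive-direction endpoint derived from the 460 nm/530 nm FRET ratio in HCT116 p53 beta-lactamase reporter cells exposed 16 h at 37C and loaded with CCF4-AM for 2 h.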

[3] = TOX21_p53_BLA_p3_viability: Viability Assessment in the Tox21 HCT-116 p53 Agonism Beta-lactamase Assay, Phase 3 (AID 2283593);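 also: cells exposed to compound for 16 h before reading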
Method in brief: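 HCT116 cells, 4000/well, dosed 5 h after plating by pin transfer (217-fold dilution from DMSO stock) and incubated 16 h at 37C, 5% CO2. Viability read as ATP luminescence with CellTiter-Glo after 30 min at room temperature.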

[4] = biological target: Cellular tumor antigen p53 (Homo sapiens) (UniProt P04637); experiment: TOX21_p53_BLA_p3_ratio: Tox21 HCT-116 p53 Agonism Beta-lactamase Assay, Ratio, Phase 3 (AID 2283596)
Method in brief: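 Cells were seeded at 4000/well, rested 5 h at 37C, then dosed with DMSO compound solutions (217-fold dilution) for 16 h. CCF4-AM substrate was loaded for 2 h at room temperature, and the 460/530 nm emission ratio was fitted for gain of signal versus DMSO.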

[5] = TOX21_p53_BLA_p4_viability: Viability Assessment in the Tox21 HCT-116 p53 Agonism Beta-lactamase Assay, Phase 4 (AID 2283597);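 also: hits lower the luminescence signal meaning cytotoxicity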
Method in brief: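 In this multiplexed secondary endpoint, HCT116 cells (4000 per well, compound at 5 h, 16 h treatment) received CellTiter-Glo after the beta-lactamase read. Luminescence after 30 min RT reflects ATP, and falling signal marks cytotoxicity.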

[6] = TOX21_p53_BLA_p5_viability: Viability Assessment in the Tox21 HCT-116 p53 Agonism Beta-lactamase Assay, Phase 5 (AID 2283600)
Method in brief: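 Here cell health was gauged by ATP levels in wells holding 4000 cells, each treated 16 h with DMSO-delivered compounds at 217-fold dilution; reduced luminescence marked toxicity.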

[7] = biological target: Cellular tumor antigen p53 (Homo sapiens) (UniProt P04637); experiment: TOX21_p53_BLA_p4_ratio: Tox21 HCT-116 p53 Agonism Beta-lactamase Assay, Ratio, Phase 4 (AID 2283601)
Method in brief: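 HCT-116 p53 beta-lactamase reporter cells (4000/well) preincubated 5 h, then compound (217-fold dilution of DMSO stock) for 16 h at 37C. CCF4-AM substrate added 2 h at room temperature; 460/530 nm emission ratio fitted upward versus DMSO.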

[8] = CCTE_Harrill_HTTr_Viability_MCF7: CCTE's 6-hour Cell Viability Assessment for the High-Throughput Transcriptomics (HTTr) Platform, in MCF-7 cells cultured in DMEM + 10% fetal bovine serum, Harrill Lab (AID 2284010; active = hit-call score of the fitted dose curve at least 0.9, where 1 is the maximum; inactive = score below 0.9)
Method in brief: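 Propidium iodide exclusion, imaged by high-content analysis, gauged viability after a six-hour exposure across eight concentrations. Cells were MCF-7 grown in DMEM with 10% fetal bovine serum; fits run in both directions against DMSO.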

[9] = CCTE_Harrill_HTTr_Apoptosis_MCF7: CCTE's 6-hour Apoptosis Assessment for the High-Throughput Transcriptomics (HTTr) Platform, in MCF-7 cells cultured in DMEM + 10% fetal bovine serum, Harrill Lab (AID 2284011; active = hit-call score of the fitted dose curve at least 0.9, where 1 is the maximum; inactive = score below 0.9)
Method in brief: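 Apoptosis in MCF-7 cells grown in DMEM with 10% fetal bovine serum was scored after a six hour exposure by high content imaging of caspase-3/7 activation (CellEvent Caspase 3/7 Green), with DMSO serving as negative control and baseline.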

[10] = CCTE_Harrill_HTTr_CellCount_MCF7: CCTE's Cell Proliferation Assessment for the High-Throughput Transcriptomics (HTTr) Platform, Harrill Lab (AID 2284012);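 also: cells exposed to compound for six hours; intended direction is loss of nuclei count meaning fewer cells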
Method in brief: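 Cell count from high-content imaging of Hoechst-labeled nuclei serves as viability/growth readout. Chemicals were applied to MCF-7 cells in eight concentrations for six hours, with fitting in both directions relative to DMSO.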

Measured: outcome

Nc1cc(-c2ccncc2)c[nH]c1=O
not listed: [10]
inactive: all other assays above

CC(C(=O)O)c1ccc(-c2ccccc2)c(F)c1 (configuration not stated)
inactive: all assays above

O=c1n(CCCN2CCN(c3cccc(Cl)c3)CC2)nc2ccccn12
inactive: all assays above

CO[C@H]1/C=C/O[C@@]2(C)Oc3c(C)c(O)c4c(O)c(c5c(c4c3C2=O)=NC2(CCN(CC(C)C)CC2)N=5)NC(=O)/C(C)=C\C=C\[C@H](C)[C@H](O)[C@@H](C)[C@@H](O)[C@@H](C)[C@H](OC(C)=O)[C@@H]1C
not listed: [8] | [9] | [10]
inactive: all other assays above

CC/C=C\C/C=C\C/C=C\C/C=C\C/C=C\CCCC(=O)O
not listed: [8] | [9] | [10]
inactive: all other assays above

CNC(=O)CN(CCN(CCN(CC(=O)[O-])CC(=O)NC)CC(=O)[O-])CC(=O)[O-].O.[Gd+3]
not listed: [8] | [9] | [10]
inactive: all other assays above

O=[N+]([O-])c1cccc(I)c1
not listed: [8] | [9] | [10]
inactive: all other assays above
